Data taken from PubChem BioAssay AID434985 (The Scripps Research Institute Molecular Screening Center, 2010).
The list shows a part of the results.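 The calls were made as follows: active = mean percent activation over triplicates above a cutoff set from solvent-only control plates; inactive = the rest.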

Target: Oxytocin receptor (Homo sapiens) (UniProt P30559)
Test: enhancers of OXTR calcium response, retest – fluorescence, CHO-OTR cells, triplicate, confirmation (AID 434985);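 also: compounds tested in the presence of an EC15 dose of oxytocin; 0% = EC15 oxytocin with DMSO and 100% = EC100 oxytocin with DMSO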
Details: Fluo-8 calcium fluorescence, potentiation, at 3 µM, active compounds read high, scaled from low-dose to maximal oxytocin

Sequence of Oxytocin receptor (Homo sapiens) (P30559 whole entry, looked up): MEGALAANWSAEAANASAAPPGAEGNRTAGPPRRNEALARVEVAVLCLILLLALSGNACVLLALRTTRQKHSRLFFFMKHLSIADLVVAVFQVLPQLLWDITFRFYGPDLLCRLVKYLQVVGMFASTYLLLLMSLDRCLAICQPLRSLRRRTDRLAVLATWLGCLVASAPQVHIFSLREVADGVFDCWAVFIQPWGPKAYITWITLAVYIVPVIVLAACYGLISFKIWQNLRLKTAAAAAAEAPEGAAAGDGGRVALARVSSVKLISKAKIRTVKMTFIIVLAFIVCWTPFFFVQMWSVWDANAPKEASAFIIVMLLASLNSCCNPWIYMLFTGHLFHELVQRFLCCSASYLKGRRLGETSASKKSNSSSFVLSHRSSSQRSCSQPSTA

activation, inactive:
CCCCNc1c(-c2ccc(OC)c(Sc3ccc(OC)cc3)c2)nc2ccc(Cl)cn12 -4.15%
Cc1ccc(OCC(O)CN2CCN(CC(O)COc3ccc(C)cc3Cl)CC2)c(Cl)c1 (configuration not stated) -3.49%
CCCCn1c(N)c(N2CCOCC2)c(=O)n(CC(=O)NCCc2ccccc2)c1=O -3.12%
CNc1nnc(-c2ccco2)s1 -4.03%
COCCn1c(CN(Cc2ccccc2)Cc2ccccc2)nc2c1c(=O)n(C)c(=O)n2C -1.46%
Cc1cc(C)cc(NC(=O)CSc2ccccc2)c1 -0.71%
COc1cc2c(cc1OC)C(c1ccc(C)o1)CC(=O)N2 (configuration not stated) -4.74%
